Data as given in PubChem BioAssay AID1508622 (National Center for Advancing Translational Sciences (NCATS), 2021).
Active and inactive are the calls of the source. Calls follow the shape of the dose curve; as a rule, active = well fitted activation curve with a large enough effect; inconclusive = small, poorly fitted or top-dose-only effect; inactive = no such curve, though single readings can be large or run the other way.

assay: Confirmatory qHTS for Identification of Small Molecule Activators of Huntingtin-Antisense Promoter Activity; conditions: HEK293 HTT-AS promoter firefly luciferase reporter, 24 h; series mostly up to 57.5 µM
Procedure, shortened: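 Activity normalized between vehicle control (0%) and zero RLU (-100%) from firefly luminescence (Dual-Glo). Compounds, up to 57.5 uM final, incubated 24 h at 37C on HEK293 reporter cells plated 24 h earlier.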

Potency, inactive:
Cc1ccc(Cl)cc1-n1ncc2c(Nc3cccc(C)c3C)ncnc21
CN1CCCC(n2nc(Cc3ccc(Cl)cc3)c3ccccc3c2=O)CC1 (centres undefined)
Cc1noc(/C=C/c2ccccc2F)c1S(=O)(=O)N1CCC(C(=O)Nc2ccc(C#N)cc2)CC1
CCC(=O)N1CCCc2cc(S(=O)(=O)N3CCC(C(=O)Nc4ccccc4CC)CC3)ccc21
CCc1ccc(CNC(=O)c2ccc3nc(SCc4ccc(F)cc4)n(C)c3c2)cc1
CN(CC(=O)Nc1ccc(OC(F)(F)F)cc1)S(=O)(=O)c1ccc2c(c1)CCC(=O)N2
COc1cc(C2CC(=O)c3c([nH]c(C(=O)OCc4ccc(C)cc4)c3C)C2)cc(OC)c1OC (centres undefined)
N#Cc1nc(-c2ccc(COc3ccc(Cl)cc3)o2)oc1N1CCC(C(N)=O)CC1
CCOC(=O)c1ccc(CN(Cc2ccc(C)cc2)S(=O)(=O)c2ccc(NC(C)=O)cc2)cc1
Cc1cccc(-c2nc(CSCC(=O)N3CCN(c4ccccc4)CC3)c(C)o2)c1
Fc1ccc(N2CCN(c3ncnc4c3nc3n4CCCCC3)CC2)cc1
Cc1ccc(-c2c(C)n3c4c(=O)n(C)c(=O)n(C)c4nc3n2CCO)cc1
CCN1C(=O)c2ccccc2Sc2ccc(NC(=O)c3cccc(C)c3)cc21
COc1ccc2[nH]cc(CCNC(=O)c3cnn(-c4ccc(C)cc4)c3C3CCN(C(=O)OC(C)(C)C)CC3)c2c1
Cc1cc(C)c(/C=C/c2onc(C)c2S(=O)(=O)N2CCC(C(=O)NCc3ccco3)CC2)c(C)c1
COc1cccc(CNC(=O)c2ccc(-c3nc(COc4ccccc4)c(C)o3)cc2)c1
CCC1=C(c2ccc(C)cc2)S(=O)(=O)N=C1N1CCC(C(=O)NCCc2ccc(Cl)cc2)CC1
COc1cc(C[C@@H](CO)[C@H](CO)Cc2ccc(O)c(OC)c2)ccc1O
N#CC[C@H](C1CCCC1)n1cc(-c2ncnc3[nH]ccc23)cn1
Cc1ccc(Cn2cc(/C=C(/C#N)C(=O)Nc3cccc(Cl)c3)c3ccccc32)cc1
CCc1nnc(NC(=O)c2nc(S(=O)(=O)Cc3cccc(C)c3)ncc2Cl)s1
CCOC(=O)C1CCC(CN(Cc2ccc(Cl)cc2)S(=O)(=O)c2cc(Cl)cc(Cl)c2)CC1 (centres undefined)
CC(C)Cn1c(-c2ccc(S(=O)(=O)N3CCCC3)cc2)csc1=Nc1ccccc1
CCC(=O)C1=C(c2cccc([N+](=O)[O-])c2)N(C(=O)CC)n2c(nnc2C2CCCCC2)S1
Cn1c(Oc2ccc(F)cc2)nc2c1c(=O)n(Cc1ccccc1Cl)c(=O)n2C
CC1CCCCN1C(=O)CSc1nc2ccccc2nc1Cc1ccc(Cl)cc1 (centres undefined)
CCOc1ccc(N(Cc2ccccc2)C(=O)c2nc(SC)ncc2Cl)cc1
COc1ccc(-n2c(=O)[nH]c3cc(C(=O)NCCc4ccc(Cl)cc4)ccc3c2=O)cc1OC
COc1ccc(Cn2c(CO)cnc2SCc2ccc(F)cc2)cc1
CCn1c(=O)sc2cc(NS(=O)(=O)c3ccc(F)c(C)c3)ccc21
Cc1ccc(NC(=O)c2c(Nc3ccccc3C)sc(C(=O)c3ccccc3)c2N)cc1
CC(C)OCc1cc(CN2CCN(c3ccccc3)CC2)c(O)c2ncccc12
CCc1ccc(CNC(=O)c2cccc(-n3c(C)nc4cccnc43)c2)cc1
Cc1cccc(CS(=O)(=O)Cc2ccc(C(=O)NCc3ccc(Cl)cc3)o2)c1
COc1ccccc1CCNC(=O)C(=O)NCC(c1cccs1)S(=O)(=O)c1ccccc1 (centres undefined)
CCOC(=O)c1cc(C)n(CC2CCC(C(=O)Nc3ccc(Cl)cc3)CC2)c1C (centres undefined)
CCOc1ccccc1CNC(=O)c1ccc(NC(=O)N2CCSc3ncccc32)cc1
COc1ccc(-n2c(/C=C/c3cccc4ccccc34)nc3ccccc3c2=O)cc1Cl
CCN(CC)CCOc1ccc(C(=C(Cl)c2ccccc2)c2ccccc2)cc1
